{"source": "PubChem BioAssay (NCI)", "note": "This is part of a sample that, as a whole, favours compounds with a hit. Of some 79,000 tested, about 15% had one in any assay. The source made the active and inactive calls. Rule as the data show it: active = growth inhibition above about 70%; inactive = the rest."}
{"experiment": "NCI Yeast Anticancer Drug Screen. Data for the sgs1 mgt1 strain (AID 161);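 also: 0% = growth of cultures given vehicle only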", "conditions": "S. cerevisiae sgs1 mgt1 strain, at 50.0 µM, hits give high values", "method_in_brief": "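Genetically altered yeast, compound exposure, growth inhibition relative to vehicle.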"}
{"smiles": "COC(=O)CC(NC(=O)C(Cc1cncn1C(=O)OCc1ccccc1)NC(=O)OCc1ccccc1)C(=O)O", "note": "(stereo not drawn)", "growth inhibition": "0.45% (inactive)"}
{"smiles": "CS/C(=N/N=C(\\C)c1ccccn1)[Se][Se]/C(=N/N=C(\\C)c1ccccn1)SC", "growth inhibition": "15.6% (inactive)"}
{"smiles": "Nc1cccc2c(=O)[nH][nH]c(=O)c12", "growth inhibition": "23.9% (inactive)"}
{"smiles": "CC(C)c1ccc(NC(=S)NCCO)cc1", "growth inhibition": "-21.7% (inactive)"}
{"smiles": "C/C(=N/NC(=O)CC#N)c1ccccc1", "growth inhibition": "16.7% (inactive)"}
{"smiles": "O=c1cc(-c2ccccc2Cl)[nH]c2cc3c(cc12)OCO3", "growth inhibition": "21.9% (inactive)"}
{"smiles": "NCCCn1[nH]c(=O)c2ncccc2c1=O", "growth inhibition": "-11.7% (inactive)"}
{"smiles": "Cc1cc(C)c(CN(C)C)c(CC(O)c2ccccc2)c1", "note": "(stereo not drawn)", "growth inhibition": "7.4% (inactive)"}
{"smiles": "CC(=O)Nc1ccc(/C=C2\\SC(=S)N(/C=C3/C(=O)N(c4ccccc4)N=C3C)C2=O)cc1", "growth inhibition": "4% (inactive)"}
{"smiles": "CC(=O)OC[C@]1(O)CC[C@@]23CC1C[C@@H]2CCC1C(C)(C)CCC[C@@]13C", "note": "(stereo partly drawn)", "growth inhibition": "64.8% (inactive)"}
{"smiles": "O=C1OC(c2ccc(Cl)cc2)=N/C1=C\\c1c(Cl)cccc1Cl", "growth inhibition": "11.9% (inactive)"}
{"smiles": "CCOC(=O)CC1(C)c2nc(NC(C)=O)sc2Cc2sc(NC(C)=O)nc21", "growth inhibition": "0.8% (inactive)"}
{"smiles": "NC1=NOC(=O)C1c1ccccc1", "note": "(stereo not drawn)", "growth inhibition": "-10.2% (inactive)"}
{"smiles": "CCc1cc(C(C)(C)C)cc(C(C)(C)C)c1O", "growth inhibition": "-5.75% (inactive)"}
{"smiles": "COc1ccc(/C=N/Nc2nc3ccccc3c(=O)n2-c2ccccc2)c(OCc2ccccc2)c1", "growth inhibition": "5.5% (inactive)"}
{"smiles": "C[n+]1c(-c2ccc(Cl)c(Cl)c2)c2cc(N)ccc2c2ccccc21", "growth inhibition": "30.6% (inactive)"}
{"smiles": "O=C1CC[C@@H](NC(=O)Cc2ccccc2)C(=O)N1", "growth inhibition": "-12.8% (inactive)"}
{"smiles": "O=C(CCl)Nc1cc(C(F)(F)F)ccc1Cl", "growth inhibition": "18.1% (inactive)"}
{"smiles": "CCCCCCCCCCCCCCCCCCN(C)C", "growth inhibition": "13.8% (inactive)"}
{"smiles": "CCN(CC)c1ccc(NC(=O)CCl)cc1", "growth inhibition": "-13% (inactive)"}
{"smiles": "CCCCCCC1N(C(C#N)c2ccccc2)CCCN1C(C#N)c1ccccc1", "note": "(stereo not drawn)", "growth inhibition": "16.6% (inactive)"}
{"smiles": "COc1ccccc1/C=C(\\C#N)C(=O)O", "growth inhibition": "-0.75% (inactive)"}
{"smiles": "C=C1C(=O)OC2(CCCCC)CCCCC12", "note": "(stereo not drawn)", "growth inhibition": "-11.2% (inactive)"}
{"smiles": "CC(O)C1NC(=S)N(c2ccccc2)C1=O", "note": "(stereo not drawn)", "growth inhibition": "20.8% (inactive)"}
{"smiles": "O=[N+]([O-])c1ccc(Cl)c(C(F)(F)F)c1", "growth inhibition": "4% (inactive)"}
{"smiles": "Oc1ccccc1C=Nc1ccc(Cl)cc1", "growth inhibition": "-5.5% (inactive)"}
{"smiles": "O=C(O)[C@@H]1[C@@H]2C[C@@H]3[C@H](OC(=O)[C@@H]31)[C@@H]2O", "growth inhibition": "-25.4% (inactive)"}
{"smiles": "CN(C(=O)C12C3C4C5C3C1(C(=O)O)C5C42)C(C)(C)C", "note": "(stereo not drawn)", "growth inhibition": "0.85% (inactive)"}
{"smiles": "O=C(O)c1ccc(/C=N/NC(=S)Nc2cccc3cccnc23)cc1", "growth inhibition": "6.6% (inactive)"}
{"smiles": "COc1ccc2nc3cc([N+](=O)[O-])ccc3c(Nc3ccc(S(=O)(=O)N=C(N)N)cc3)c2c1", "growth inhibition": "48.5% (inactive)"}
{"smiles": "COC(=O)C1C(c2ccccc2)C1(C#N)C#N", "note": "(stereo not drawn)", "growth inhibition": "-1% (inactive)"}
{"smiles": "COc1ccc(CN)cc1", "growth inhibition": "-15.2% (inactive)"}
{"smiles": "CCOc1ncc(C(O)c2ccc(C)cc2)c(OCC)n1", "note": "(stereo not drawn)", "growth inhibition": "-3.75% (inactive)"}
{"smiles": "O=C(CC(=O)CC(O)(C(F)(F)F)C(F)(F)F)CC(O)(C(F)(F)F)C(F)(F)F", "growth inhibition": "79.8% (active)"}
{"smiles": "Nc1ccc(C(=O)Nc2nccs2)cc1", "growth inhibition": "6.8% (inactive)"}
{"smiles": "Cc1cn(C2CC(C)N(CCO)O2)c(=O)[nH]c1=O", "note": "(stereo not drawn)", "growth inhibition": "-16.8% (inactive)"}
{"smiles": "NC(N)=N/N=C/c1c(Cl)nc2n1CCS2", "growth inhibition": "-9.5% (inactive)"}
{"smiles": "C[S+](C)CCOC(=O)C(=[N+]=[N-])c1ccc([N+](=O)[O-])cc1", "growth inhibition": "44.3% (inactive)"}
{"smiles": "O=[N+]([O-])c1ccc(/C=C(/c2ccc([N+](=O)[O-])o2)S(=O)(=O)c2ccccc2)o1", "growth inhibition": "92.1% (active)"}
{"experiment": "NCI Yeast Anticancer Drug Screen. Data for the cln2 rad14 strain (AID 165);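 also: 0% = growth equal to vehicle treated cultures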", "conditions": "S. cerevisiae cln2 rad14 strain, at 50.0 µM, hits give high values", "method_in_brief": "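cln2 rad14 yeast strain; compound exposure; growth inhibition read vs vehicle controls.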"}
{"smiles": "COC(=O)CC(NC(=O)C(Cc1cncn1C(=O)OCc1ccccc1)NC(=O)OCc1ccccc1)C(=O)O", "note": "(stereo not drawn)", "growth inhibition": "6.8% (inactive)"}
{"smiles": "CS/C(=N/N=C(\\C)c1ccccn1)[Se][Se]/C(=N/N=C(\\C)c1ccccn1)SC", "growth inhibition": "29.2% (inactive)"}
{"smiles": "Nc1cccc2c(=O)[nH][nH]c(=O)c12", "growth inhibition": "9.95% (inactive)"}
{"smiles": "CC(C)c1ccc(NC(=S)NCCO)cc1", "growth inhibition": "-9.65% (inactive)"}
{"smiles": "C/C(=N/NC(=O)CC#N)c1ccccc1", "growth inhibition": "-20.6% (inactive)"}
{"smiles": "O=c1cc(-c2ccccc2Cl)[nH]c2cc3c(cc12)OCO3", "growth inhibition": "-6.95% (inactive)"}
{"smiles": "NCCCn1[nH]c(=O)c2ncccc2c1=O", "growth inhibition": "-91.5% (inactive)"}
{"smiles": "Cc1cc(C)c(CN(C)C)c(CC(O)c2ccccc2)c1", "note": "(stereo not drawn)", "growth inhibition": "-15% (inactive)"}
{"smiles": "CC(=O)Nc1ccc(/C=C2\\SC(=S)N(/C=C3/C(=O)N(c4ccccc4)N=C3C)C2=O)cc1", "growth inhibition": "7% (inactive)"}
{"smiles": "CC(=O)OC[C@]1(O)CC[C@@]23CC1C[C@@H]2CCC1C(C)(C)CCC[C@@]13C", "note": "(stereo partly drawn)", "growth inhibition": "71.6% (active)"}
{"smiles": "O=C1OC(c2ccc(Cl)cc2)=N/C1=C\\c1c(Cl)cccc1Cl", "growth inhibition": "11.9% (inactive)"}
{"smiles": "CCOC(=O)CC1(C)c2nc(NC(C)=O)sc2Cc2sc(NC(C)=O)nc21", "growth inhibition": "-26.6% (inactive)"}
{"smiles": "NC1=NOC(=O)C1c1ccccc1", "note": "(stereo not drawn)", "growth inhibition": "2.55% (inactive)"}
{"smiles": "CCc1cc(C(C)(C)C)cc(C(C)(C)C)c1O", "growth inhibition": "6.05% (inactive)"}
{"smiles": "COc1ccc(/C=N/Nc2nc3ccccc3c(=O)n2-c2ccccc2)c(OCc2ccccc2)c1", "growth inhibition": "-0.1% (inactive)"}
{"smiles": "C[n+]1c(-c2ccc(Cl)c(Cl)c2)c2cc(N)ccc2c2ccccc21", "growth inhibition": "3.9% (inactive)"}
{"smiles": "O=C1CC[C@@H](NC(=O)Cc2ccccc2)C(=O)N1", "growth inhibition": "-6.75% (inactive)"}
{"smiles": "O=C(CCl)Nc1cc(C(F)(F)F)ccc1Cl", "growth inhibition": "4.85% (inactive)"}
{"smiles": "CCCCCCCCCCCCCCCCCCN(C)C", "growth inhibition": "-64.9% (inactive)"}
{"smiles": "CCN(CC)c1ccc(NC(=O)CCl)cc1", "growth inhibition": "1.45% (inactive)"}
{"smiles": "CCCCCCC1N(C(C#N)c2ccccc2)CCCN1C(C#N)c1ccccc1", "note": "(stereo not drawn)", "growth inhibition": "7.6% (inactive)"}
{"smiles": "COc1ccccc1/C=C(\\C#N)C(=O)O", "growth inhibition": "8.6% (inactive)"}
{"smiles": "C=C1C(=O)OC2(CCCCC)CCCCC12", "note": "(stereo not drawn)", "growth inhibition": "-9.9% (inactive)"}
{"smiles": "CC(O)C1NC(=S)N(c2ccccc2)C1=O", "note": "(stereo not drawn)", "growth inhibition": "-20.2% (inactive)"}
{"smiles": "O=[N+]([O-])c1ccc(Cl)c(C(F)(F)F)c1", "growth inhibition": "-2.75% (inactive)"}
{"smiles": "Oc1ccccc1C=Nc1ccc(Cl)cc1", "growth inhibition": "-12.7% (inactive)"}
{"smiles": "O=C(O)[C@@H]1[C@@H]2C[C@@H]3[C@H](OC(=O)[C@@H]31)[C@@H]2O", "growth inhibition": "1.9% (inactive)"}
{"smiles": "CN(C(=O)C12C3C4C5C3C1(C(=O)O)C5C42)C(C)(C)C", "note": "(stereo not drawn)", "growth inhibition": "18.8% (inactive)"}
{"smiles": "O=C(O)c1ccc(/C=N/NC(=S)Nc2cccc3cccnc23)cc1", "growth inhibition": "16.4% (inactive)"}
{"smiles": "COc1ccc2nc3cc([N+](=O)[O-])ccc3c(Nc3ccc(S(=O)(=O)N=C(N)N)cc3)c2c1", "growth inhibition": "12.8% (inactive)"}
{"smiles": "COC(=O)C1C(c2ccccc2)C1(C#N)C#N", "note": "(stereo not drawn)", "growth inhibition": "-25.6% (inactive)"}
{"smiles": "COc1ccc(CN)cc1", "growth inhibition": "2.75% (inactive)"}
{"smiles": "CCOc1ncc(C(O)c2ccc(C)cc2)c(OCC)n1", "note": "(stereo not drawn)", "growth inhibition": "-52.6% (inactive)"}
{"smiles": "O=C(CC(=O)CC(O)(C(F)(F)F)C(F)(F)F)CC(O)(C(F)(F)F)C(F)(F)F", "growth inhibition": "59% (inactive)"}
{"smiles": "Nc1ccc(C(=O)Nc2nccs2)cc1", "growth inhibition": "-19.8% (inactive)"}
{"smiles": "Cc1cn(C2CC(C)N(CCO)O2)c(=O)[nH]c1=O", "note": "(stereo not drawn)", "growth inhibition": "-11.6% (inactive)"}
{"smiles": "NC(N)=N/N=C/c1c(Cl)nc2n1CCS2", "growth inhibition": "3.5% (inactive)"}
{"smiles": "C[S+](C)CCOC(=O)C(=[N+]=[N-])c1ccc([N+](=O)[O-])cc1", "growth inhibition": "25.8% (inactive)"}
{"smiles": "O=[N+]([O-])c1ccc(/C=C(/c2ccc([N+](=O)[O-])o2)S(=O)(=O)c2ccccc2)o1", "growth inhibition": "71.1% (active)"}
